The results in this text go back to paper PMC5540273 (PLoS ONE, 2017).
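Note: KINOMEscan kinase panel screen.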

One assay has as its system MAP4K4. Particulars: concentration: 1 μM, replicates: in singlicate; n = 1.
As to `COc1cccc(C2=C(Nc3ccc(Cl)c(C(=O)O)c3)C(=O)NC2=O)c1` [SB-390769], the “%Inh” value worked out at 100%.
For `COc1ccc(Nc2nccc(NCCNC(=O)c3cc4ccccc4s3)n2)cc1` [GSK1379896], the “%Inh” value was 1%.
`COc1ccc(CNC(=O)NC2CCN(c3ccnc(Nc4ccc(F)cc4)n3)CC2)cc1` [GSK1379788]: the “%Inh” value is recorded as 2%.

A further assay relates to MAP4K5. Particulars: concentration: 1 μM, replicates: in singlicate; n = 1.
For `CC(C)(C)c1ccc2nccc(Nc3cccc(O)c3)c2c1` [GW856795], the “%Inh” value was found to be 29%.
The same measure, in the same setting: the figure for `COc1cc2c(cc1OCCN1CCNCC1)ncc1c3ccc(C#N)cc3[nH]c21` is 5%; for `COc1cc(Nc2nccc(-c3c(-c4cccc(NC(=O)c5c(F)cccc5F)c4)nn4ccccc34)n2)cc(OC)c1OC` [GSK323521] it is 70%; for `Cc1ccc(S(=O)(=O)Nc2ccc(Nc3nccc(Nc4cccc5[nH]ncc45)n3)cc2)cc1` [GSK581271] it is 0%.
Regarding `CCc1ccc(-c2ccc3c(c2)-c2c(cnn2C)S(=O)(=O)N3C)cc1`, the “%Inh” value was 1%.
Take `O=C(Nc1cccc(-c2nn3ncccc3c2-c2ccnc(Nc3ccccc3)n2)c1)c1c(F)cccc1F` [GSK198271]: the “%Inh” value came out at 84%.
Still for that read-out and setting: as for `Fc1ccc(-c2ncn(C3CCNCC3)c2-c2ccnc(Oc3ccc(-c4ccccc4)cc3)n2)cc1` [SB-245391], the figure is 26%; as for `CN(c1ccc(NC(=O)Nc2cc(C(F)(F)F)ccc2F)cc1)c1ccnc(Nc2ccc(S(N)(=O)=O)cc2)n1` [GW809893], 99.2%.
Consider `CC(=O)Nc1nc2cnc(Nc3cc(NC(=O)c4cccc(C5(C#N)CC5)c4Cl)ccc3C)nc2s1`, for which the “%Inh” value is recorded as 0%.
